Assay [1] deals with MDA-MB-231. The assay is described as follows: cell viability relative to vehicle unstimulated control (fraction); higher = more viable cells. The conditions noted are these: pre-treatment time: 18 h then 24 h IFNg/TNF.
The subject of assay [2] is MDA-MB-231. The assay is described as follows: kynurenine production, fold change vs DMSO IFNg/TNF control; higher = more kynurenine produced (less inhibition). Particulars: pre-treatment time: 18 h then 24 h IFNg/TNF. In short, it runs like this:
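MDA-MB-231 cells (7 × 10^4/well, 96-well plates, seeded 24 h earlier) were pre-treated 18 h with each natural product in 0.1% DMSO, then stimulated 24 h with IFNγ (1 U/ml) and TNF (6.25 ng/ml) at 37°C. Supernatant kynurenine was read at 492 nm after trichloroacetic acid and p-dimethylaminobenzaldehyde treatment, against 0–100 μM standards. Kynurenine production is the fold change over cytokine-stimulated vehicle wells on the same plate, averaged over duplicate plates in the first screening round.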

± gives the standard deviation of the averaged measurements.
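Wherever cell viability relative to vehicle unstimulated control is given: viability of the cells left after supernatant collection, read with Deep Blue dye added for 4 h, as absorbance at 570 nm minus 600 nm.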

`C[C@@H]1CC[C@]2(C(=O)O)CC[C@]3(C)C(=CC[C@@H]4[C@@]5(C)C[C@@H](O)[C@@H](O)C(C)(C)[C@@H]5CC[C@]43C)[C@@H]2[C@]1(C)O` [Euscaphic acid] (compound dose: 10 uM): the cell viability in the assay on MDA-MB-231 [1] stood at 0.933 ± 0.02. Further, the kynurenine production in the assay with MDA-MB-231 [2] turned out to be 0.804 ± 0.15.

Consider `COC(=O)C1=CO[C@@H](O[C@@H]2O[C@H](CO)[C@@H](O)[C@H](O)[C@H]2O)[C@@H]2C(COC(C)=O)=C[C@H](O)[C@H]12` [Daphylloside] (compound dose: 10 uM), for which the cell viability in the assay with MDA-MB-231 [1] came to 0.999 ± 0.062. In the assay on MDA-MB-231 [2], the kynurenine production stood at 0.888 ± 0.048.

Turning to `C=C(C)C1CC=C(C)[C@@H](O)C1` (single isomer, unassigned; (-)) [(-)-carveol (mixed)] (compound dose: 10 uM), in the assay on MDA-MB-231 [1], the cell viability worked out at 0.985 ± 0.086. For the same molecule, the kynurenine production in the assay on MDA-MB-231 [2] is 1.02 ± 0.019.

Consider `CC(=O)OCC1=CCC2C(C=C(C)C(=O)C3(OC(C)=O)CC(C)C(OC(=O)c4ccccc4)C3C1OC(C)=O)C2(C)C` (stereo not given) [Euphorbia factor L7b] (compound dose: 10 uM), for which the cell viability with MDA-MB-231 [1] was 1.07 ± 0.03. Moreover, the kynurenine production in the assay on MDA-MB-231 [2] worked out at 0.936 ± 0.035.

With `C/C1=C\CC/C(C)=C/C2C(CC/C(C)=C/CC1)C2(C)C` (stereo not given) [Casbene] (compound dose: 10 uM), the cell viability with MDA-MB-231 [1] came out at 1.11 ± 0.042. Moreover, in the assay with MDA-MB-231 [2], the kynurenine production is 0.871 ± 0.056.

On to `CC(=O)O[C@@H]1[C@@H](O)[C@H](O[C@H]2CC[C@]34C[C@]35CC[C@]3(C)[C@@H]([C@@]6(C)CC[C@@H](C(C)(C)O)O6)[C@@H](O)C[C@@]3(C)[C@@H]5C[C@H](O[C@@H]3O[C@H](CO)[C@@H](O)[C@H](O)[C@H]3O)[C@H]4C2(C)C)OC[C@H]1O` [Isoastragaloside II] (compound dose: 10 uM), for which the cell viability in the assay with MDA-MB-231 [1] came to 0.99 ± 0.011. Further, the kynurenine production in the assay with MDA-MB-231 [2] was determined as 0.968 ± 0.029.

Consider `O=C(O)/C=C/c1ccccc1O` [O-coumaric acid] (compound dose: 10 uM), for which, in the assay with MDA-MB-231 [1], the cell viability turned out to be 0.976 ± 0.097. In addition, the kynurenine production in the assay with MDA-MB-231 [2] was determined as 0.9916 ± 0.006.

For the molecule `COc1ccc(SC)cc1` [4-methoxythioanisole] (compound dose: 10 uM), the cell viability in the assay with MDA-MB-231 [1] amounted to 0.965 ± 0.057. For the same molecule, in the assay on MDA-MB-231 [2], the kynurenine production was found to be 0.973 ± 0.12.

For `C=C1CCC[C@]2(C)C[C@]3(O)OC(=O)C(C)=C3C[C@@H]12` [Atractylenolide III] (compound dose: 10 uM), in the assay with MDA-MB-231 [1], the cell viability stood at 1.015 ± 0.0091. Also, the kynurenine production in the assay with MDA-MB-231 [2] was 0.763 ± 0.15.

In the case of `C[C@H]1O[C@@H](O[C@H]2[C@@H](O)C[C@H](O[C@H]3[C@@H](O)C[C@H](O[C@H]4CC[C@@]5(C)[C@H](CC[C@@H]6[C@@H]5CC[C@]5(C)[C@@H](C7=CC(=O)OC7)CC[C@]65O)C4)O[C@@H]3C)O[C@@H]2C)C[C@H](O)[C@@H]1O` [Digitoxin] (compound dose: 10 uM), the cell viability in the assay with MDA-MB-231 [1] stood at 0.997 ± 0.019. The kynurenine production with MDA-MB-231 [2] amounted to 0.967 ± 0.023.

`CC1(C)CCC[C@](C)([C@H]2CC[C@]3(C)[C@@H]2[C@H](O)C[C@@H]2[C@@]4(C)CC[C@H](O)C(C)(C)[C@@H]4[C@@H](O)C[C@]23C)O1` [Panaxatriol] (compound dose: 10 uM): the cell viability with MDA-MB-231 [1] came out at 0.926 ± 0.025. In the assay with MDA-MB-231 [2], the kynurenine production is 0.846 ± 0.073.

`COc1cc2cc3c4c(cc5c(c4c2cc1OC)OCO5)CCN3C` [Dehydrodicentrine] (compound dose: 10 uM): in the assay with MDA-MB-231 [1], the cell viability is 0.946 ± 0.021. In the assay on MDA-MB-231 [2], the kynurenine production came out at 0.807 ± 0.12.

As for `C[C@@]12C[C@@]3(O)O[C@@H](O1)[C@]1(COC(=O)c4ccc(O)cc4)[C@@H]3C[C@]12O[C@@H]1O[C@H](CO)[C@@H](O)[C@H](O)[C@H]1O` [Oxypaeoniflorin] (compound dose: 10 uM), the cell viability in the assay on MDA-MB-231 [1] is 1.05 ± 0.069. Also, the kynurenine production in the assay on MDA-MB-231 [2] worked out at 0.916 ± 0.082.

For the molecule `C[C@H](CC[C@@H](O[C@@H]1O[C@H](CO[C@@H]2O[C@H](CO)[C@@H](O)[C@H](O)[C@H]2O)[C@@H](O)[C@H](O)[C@H]1O)C(C)(C)O)[C@H]1CC[C@@]2(C)[C@@H]3CC=C4[C@@H](CC[C@H](O[C@@H]5O[C@H](CO)[C@@H](O)[C@H](O)[C@H]5O)C4(C)C)[C@]3(C)[C@H](O)C[C@]12C` [Mogroside III] (compound dose: 10 uM), the cell viability with MDA-MB-231 [1] was 0.857 ± 0.018. For the same molecule, the kynurenine production in the assay with MDA-MB-231 [2] stood at 0.997 ± 0.13.

With `C=C1CC[C@@H]2[C@](C)(CO)[C@H](O)CC[C@@]2(C)[C@@H]1C/C=C1/C(=O)OC[C@H]1O` [Andrographolide] (compound dose: 10 uM), the cell viability in the assay on MDA-MB-231 [1] worked out at 0.98 ± 0.018. Further, in the assay on MDA-MB-231 [2], the kynurenine production is 0.534 ± 0.15.

(Values after the supplement of paper PMC13094657.)
